In experiment [1] the test system is Zika virus NS2B-NS3 protease (unlinked complex). The experiment in a line: Primary screen GU Rhodamine qHTS for Zika virus inhibitors: Unlinked NS2B-NS3 protease assay (AID 1347159). Also: nearly all actives have a fitted effect of over 60% in size. Also: potency is read from the fitted curve at half-maximal effect. In short, it runs like this: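 Noncovalent NS2B hydrophilic domain/NS3 protease complex (25 nM final) in 10 mM Tris-HCl pH 8.0, 0.01% Tween 20, preincubated 15 min with compounds (up to 114 microM), then 1.5 microM Rhodamine110 substrate. Fluorescence change over 15 min fitted to 4-parameter Hill.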
(In general: In qHTS, concentration-response curves come from the screen itself.)

The subject of experiment [2] is Zika virus NS2B-NS3 protease (linked construct). Description: Primary screen NINDS Rhodamine qHTS for Zika virus inhibitors (AID 1347160). Also: nearly all actives have a fitted effect of over 55% in size. Also: potency is read from the fitted curve at half-maximal effect. In short, it runs like this: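 Purified NS2B-NS3 protease with the NS2B hydrophilic domain joined by a flexible linker (25 nM) in 10 mM Tris-HCl pH 8.0, 0.01% Tween 20, preincubated 15 min at RT with compound; Rhodamine110 peptide substrate 1.5 µM; fluorescence change over 15 min; 4-parameter Hill fit.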

In experiment [3] the test system is Zika virus NS2B-NS3 protease. The experiment in a line: Primary screen GU AMC qHTS for Zika virus inhibitors (AID 1347154). Also: nearly all actives have a fitted effect of over 70% in size. The essentials:
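Unlinked Zika NS2B hydrophilic domain–NS3 protease complex at 25 nM in 10 mM Tris-HCl pH 8.0, 0.01% Tween 20, with an AMC peptide substrate. Fluorescence change (340/450 nm) over 15 min at room temperature, normalized to controls, fitted to 4-parameter Hill.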

The nature of experiment [4]: Confirmatory screen GU Rhodamine qHTS for Zika virus inhibitors qHTS (AID 1347157). Also: potency is read from the fitted curve at half-maximal effect; nearly all actives have a fitted effect of over 70% in size. In short, it runs like this:
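Compounds, tested up to 114 microM, were incubated for 15 minutes with 25 nM unlinked NS2B-NS3 protease at pH 8.0. Cleavage of 1.5 microM Rhodamine110 substrate was then followed by fluorescence for 15 minutes.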

Experiment [5] in a line: Confirmatory screen NINDS Rhodamine qHTS for Zika virus inhibitors (AID 1347161). Also: potency is read from the fitted curve at half-maximal effect; nearly all actives have a fitted effect of over 60% in size. The essentials: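 Percent inhibition, normalized to uninhibited and enzyme-free controls, is fitted to a 4-parameter Hill equation. Fluorescence change comes from a 15-min cleavage of 1.5 microM bis-peptide Rhodamine110 substrate by 25 nM linked NS2B-NS3 at room temperature.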
For experiment [6], the system named is Zika virus NS2B-NS3 protease (linked). The experiment in a line: 384 well plate NINDS AMC confirmatory qHTS for Zika virus inhibitors (AID 1347163). Also: potency is read from the fitted curve at half-maximal effect; nearly all actives have a fitted effect of over 50% in size. In short, it runs like this:
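Linked protease 5/30/60 nM final; cpds up to 1 mM final, ~15 min preinc. Substrate Ac-VKTGKR-AMC 30 microM final. RT, dark, 25 min; FI ex 355/em 460; normalized to no-enzyme/no-inhibitor ctrls.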

The test system of experiment [7] is Zika virus NS2B-NS3 protease (linked construct). The experiment in a line: 384 well plate NINDS Rhodamine confirmatory qHTS for Zika virus inhibitors (AID 1347164).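 Also: fluorescence from protease cleavage of Ac-LKRR-rhodamine 110 substrate; potency is read from the fitted curve at half-maximal effect; nearly all actives have a fitted effect of over 65% in size.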 In short, it runs like this:
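Linked NS2B-NS3 protease (final 5, 30 or 60 nM) preincubated ~15 minutes with compounds, then 10 microM Ac-LKRR-Rhodamine 110 added. Fluorescence (485/538 nm) read after 25 minutes at room temperature, normalized to no-enzyme and no-inhibitor controls.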

SMILES strings stand for the structures. Results filed as inconclusive are left out. Active and inactive are the calls of the source. Calls follow the shape of the dose curve; as a rule, active = well fitted curve in the direction sought with a large enough effect; inconclusive = small, poorly fitted or top-dose-only effect, or another doubt; inactive = no such curve, though single readings can be large; an effect the other way counts as inactive or inconclusive.

Eight compounds from PubChem BioAssay (NCATS) can be followed below.

For the compound `Cc1ccccc1C(C(=O)NC1CCCCC1)N(C(=O)CNc1ccc(C#N)cc1)c1cccc(F)c1` (stereo not drawn), the Potency entry in experiment [1] and in experiment [2] was “inactive” each time.
Regarding `CN1CCN(c2cccc(Nc3nc4c(-c5ccc(S(C)(=O)=O)cc5)cccn4n3)c2)CC1`, the Potency entry in experiment [1] and in experiment [2] was “inactive” each time.
Consider `c1ccc(CNc2nc(N3CCOc4ccccc43)nc3c2CCCC3)cc1`, for which the Potency entry in experiment [1] and in experiment [2] was “inactive” each time.
For the compound `N#Cc1ccc(Oc2ccc3c(c2)COB3O)cc1`, the Potency result in experiment [3] and in experiment [2] was “inactive” throughout.
In the case of `CNC(=O)c1cc(Oc2ccc(NC(=O)Nc3ccc(Cl)c(C(F)(F)F)c3)c(F)c2)ccn1`, in experiment [2], the Potency entry was “inactive”.
For the compound `COc1ccc(Cn2ccc3ccc(C(=O)NO)cc32)cc1`, the Potency result in experiment [1] and in experiment [2] was “inactive” in each case.
In the case of `CN(C)c1ccc(-c2nc3ncc(Cl)c(N4CCN(CC(=O)Nc5nccs5)CC4)c3[nH]2)cc1`, in experiment [1], the Potency is 17800 nM (active).
With `O=S(=O)(O)c1ccc2cc(N=Nc3cc(S(=O)(=O)O)c4cccnc4c3O)ccc2c1`, the Potency in experiment [4] is 1390 nM (active); in experiment [1], 794 nM (active); in experiment [2], 1260 nM (active); in experiment [5] it was 1390 nM (active); in experiment [6], 79400 nM (active); in experiment [7], 562 nM (active).
